The whole screen tested about 94,000 compounds, of which about 4,000 (4.3%) were called active. Roughly 29% stayed inconclusive and do not appear here. Calls come from the whole dose curve; as a rule, active = well fitted inhibition curve with a large enough effect; inconclusive = small, poorly fitted or top-dose-only effect; inactive = no such curve, though single readings can be large or run the other way. Shown is part of a subset that was picked to be rich in actives. Entries that show only a call come without a potency.
Test: Cytotoxic Profiling in NIH 3T3 Cell Line of Diverse Libraries Using Quantitative High-Throughput Screening; note: nearly all actives have a fitted effect of over 55% in size
Settings: NIH 3T3 viability, CellTiter-Glo ATP luminescence, 48-72 h; series mostly up to 96.7 µM
How it was run: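 ATP-dependent luminescence (CellTiter-Glo) served as the viability signal for NIH 3T3 cells treated with compound for 48 or 72 hr at 37 °C.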
For `O=C(c1c[nH]c2ccccc12)N1CCC2(COc3ccncc3S(=O)(=O)N2)C1` (stereo not given), the Potency was “inactive”. With `COCCCNC(=O)c1ccc2oc(-c3ccc(OC)nc3)nc2c1` the Potency was “inactive”. In the case of `O=C(Cn1ccnc1)N1CCC(c2noc(-c3ccncc3)n2)C1` (stereo not given), the Potency is reported as “inactive”. In the case of `Cc1ccccc1CN1CCC(N2CCCC(C(=O)NC3CC3)C2)CC1` (stereo not given), the Potency is reported as “inactive”. For `Cc1cccc(OCCc2noc(C3CCCN3C(=O)c3ccnn3C)n2)c1` (stereo not given), the Potency was “inactive”. With `COc1ccc(S(=O)(=O)NCCc2noc(-c3ccncc3)n2)cc1` the Potency was “inactive”. With `COCC1CN(C(C)=O)CC12CCN(Cc1cccc(C#N)c1)CC2` (stereo not given) the Potency was “inactive”. In the case of `O=C(c1ccccc1)N1CCCCC1c1nc(C2CC2)n[nH]1` (stereo not given), the Potency is reported as “inactive”. For `Cc1ccc(C(=O)N2CCC(c3n[nH]c(=O)n3Cc3ccc(F)cc3)CC2)cc1`, the Potency was “inactive”. For `O=C(O)[C@]12CCCN(Cc3ncc[nH]3)[C@@H]1CCN(Cc1ccncc1)C2`, the Potency was “inactive”. With `Cn1ccc(Nc2cc3c(cn2)CN(CCc2ccccc2)CCN3)n1` the Potency was 79.4 µM (active). In the case of `Cn1ncc2c(C(=O)NCc3ccc(F)cc3)cc(-c3cccc(C(F)(F)F)c3)nc21`, the Potency is reported as “inactive”. For `CC(C)CN1C(=O)COC[C@@H]1[C@H](O)c1ccc(NC(=O)Cc2ccccc2)cc1`, the Potency was “inactive”. With `CCc1nc(N(C)Cc2nccn2Cc2ccccc2)c2cnn(C)c2n1` the Potency was “inactive”. With `COc1cccc(CNC(=O)c2cc(-c3ccc(Cl)nc3)nc3c2cnn3C)c1` the Potency was “inactive”. In the case of `CCc1nc2c(c(-c3ccc(OC)cc3)n1)CCN(CC1CCCCC1)CC2`, the Potency is reported as “inactive”. In the case of `Cc1ccccc1NC(=O)Nc1ccnn1C1CCN(C(=O)CCN)CC1`, the Potency is reported as “inactive”. With `CCn1ccnc1CN(C)C1CCCN(CCc2ccccc2)C1` (stereo not given) the Potency was “inactive”. For `COc1ccccc1-c1cc(C(=O)NCc2ccccn2)nn2cnnc12`, the Potency was “inactive”. With `COCc1cc(C[C@@H]2CC[C@H](O)[C@@H](CN(CC3CCCCC3)CC3CCCCC3)O2)no1` the Potency was “inactive”. In the case of `COc1ccc(-c2[nH]nc3ncc(C(=O)Nc4ccccc4)nc23)c(C)c1`, the Potency is reported as 28.2 µM (active). With `COC[C@@H]1[C@@H](NC(=O)Cc2nn(C)c(=O)c3ccccc23)[C@@H]2CCO[C@H]12` the Potency was “inactive”. For `COc1ccc2cc(-c3[nH]ncc3CN3CCN(c4cccc(C)n4)CC3)ccc2c1`, the Potency was 28.2 µM (active). With `O=c1[nH]c(C2CCN(Cc3ccccc3)CC2)nc2ccc(F)cc12` the Potency was “inactive”. In the case of `CC(C)CN1C(=O)c2cccn2CC1C(=O)NCC1CCN(Cc2cccc(F)c2)CC1` (stereo not given), the Potency is reported as “inactive”. With `CCNC(=O)c1ccccc1-c1ccc(O)cc1` the Potency was “inactive”. In the case of `C[S+](=O)([O-])c1cccc(-c2ncc3c(n2)OCCN(Cc2ccc(F)cc2F)C3=O)c1`, the Potency is reported as 28.2 µM (active). For `COc1ccc(-c2ccc3ncc(Nc4ccc(C(F)(F)F)cc4)n3n2)cn1`, the Potency was 79.4 µM (active). In the case of `COc1ccc(C(=O)N2CCCN(C(=O)C3CC3)C(c3ccccc3)CC(=O)NCC2)cn1` (stereo not given), the Potency is reported as “inactive”. For `COc1ccc(CC(=O)NC2CCCc3c2[nH]c2ccccc32)cc1` (stereo not given), the Potency was 31.6 µM (active). In the case of `COc1ccc(CC(=O)NC2CCN(Cc3ccc(-c4ccccc4OC)cc3)C2)cc1` (stereo not given), the Potency is reported as 31.6 µM (active). In the case of `CS(=O)(=O)N1C[C@H]2CCN(C(=O)c3ccc(=O)[nH]c3)C[C@H]21`, the Potency is reported as “inactive”. In the case of `COc1cccc(NC(=O)c2ccc3c(c2)NC(C)(COc2ccccc2)CO3)c1` (stereo not given), the Potency is reported as 39.8 µM (active). With `Cc1nc(-c2c3n(c(=O)n(CC(=O)Nc4ccccc4C)c2=O)CCCCC3)no1` the Potency was “inactive”. With `O=C(c1cccnc1)N1CCC2(CCCN(C3CCOCC3)C2=O)C1` (stereo not given) the Potency was “inactive”. With `CC1=C[C@@H](CN(C)CCc2ccccn2)[C@H](C(C)C)C[C@H]1Cc1nnc(-c2ccccc2F)o1` the Potency was 35.5 µM (active). In the case of `COc1cccc(C(=O)N2CCC(Cc3nc(-c4cnccn4)no3)CC2)c1`, the Potency is reported as “inactive”. For `COCc1cc(C[C@@H]2CC[C@H](O)[C@@H](CN(C)C)O2)no1`, the Potency was “inactive”. With `COCCCNC(=O)N1CCC(Cc2noc(-c3ccncc3)n2)C1` (stereo not given) the Potency was “inactive”. With `CN1CC(=O)N(C2CCCNCC2)Cc2c1ncnc2N1CCCC(F)C1` (stereo not given) the Potency was “inactive”. For `CSc1ccc(-c2cccc(CN3CCC(N[S+](=O)([O-])c4cccs4)CC3)c2)cc1`, the Potency was 12.6 µM (active). For `Cc1noc(C)c1[S+](=O)([O-])N1CCC2(CC(C(C)C)=NO2)C1` (stereo not given), the Potency was “inactive”. With `CN(C)C[C@@H]1CN(C)C[C@H]1NC(=O)c1cnn(C)c1` the Potency was “inactive”. In the case of `COc1cccc(-c2ccc(C(=O)N3CCC(NC(=O)Cc4ccc(F)cc4)CC3)cc2)c1`, the Potency is reported as 39.8 µM (active). For `COc1ccc(-c2cc(C(=O)NCC#N)c3cnn(C)c3n2)cc1`, the Potency was 15.8 µM (active). For `COCCn1ncc(N2CCCC(CC(=O)NCc3cccc(C)c3)C2)cc1=O` (stereo not given), the Potency was “inactive”. With `Cn1ccnc1CN1CCCC(CCC(=O)Nc2ccccc2F)C1` (stereo not given) the Potency was “inactive”. For `O=C(c1ccc2c(c1)OCO2)N1CCC(n2c(=O)[nH]c3ccccc32)CC1`, the Potency was “inactive”. With `CCC(CC)C(=O)NC1CCN(c2cnn(CCOC)c(=O)c2)CC1` the Potency was “inactive”. With `O=c1cc(-c2cccnc2)oc2c(-c3cccc(CO)c3)nccc12` the Potency was 31.6 µM (active). In the case of `COc1ccc(-c2[nH]ncc2CN2CCCC(C(=O)NCc3ccccc3)CCNC(=O)CC2)cc1` (stereo not given), the Potency is reported as “inactive”. With `Cc1ccc(-c2cccc(CN3CCCC(NC(=O)c4ccc(Cl)cc4)C3)c2)cc1Cl` (stereo not given) the Potency was “inactive”. In the case of `Cc1ccc(CNC(=O)C2CCN(C(=O)c3ncn4c3COC(c3ccc(F)cc3)C4)CC2)cc1` (stereo not given), the Potency is reported as “inactive”. For `O=C(NCC1CCOCC1)Nc1cccc(Cl)c1`, the Potency was “inactive”. For `O=C(c1cccc(F)c1)N1CCCC(CN2CCOCC2)CC1` (stereo not given), the Potency was “inactive”. For `CN1c2cc(C(=O)Nc3ccc(F)cc3)ccc2C(=O)N2CCCCC21` (stereo not given), the Potency was “inactive”. In the case of `CC(C)OCCCNC(=O)C1Cn2cccc2C(=O)N1C` (stereo not given), the Potency is reported as “inactive”. For `COc1ccc(-c2nc(CN3CCOC(CN)C3)c(C)o2)c2ccccc12` (stereo not given), the Potency was 25.1 µM (active). In the case of `Cc1cccc(C(=O)N2C[C@@H](COc3ccccc3)[C@H](C(N)=O)C2)c1`, the Potency is reported as “inactive”. For `Cc1nc(CCNC(=O)C2CCCN(c3nc(-c4ccccc4)nc4c3CCC4)C2)n[nH]1` (stereo not given), the Potency was “inactive”. With `CC(C)c1nc2c(c(-c3ccc(Cl)cc3)n1)CN(C(=O)c1ccccc1)CC2` the Potency was “inactive”. With `O=C(c1ccccn1)N1CCn2c(nnc2C2CCCNC2)C1` (stereo not given) the Potency was “inactive”. For `CC(C)c1ccc(N2C(=O)N[C@@H]3CCN(C(=O)c4ccc(C(C)(C)C)cc4)[C@@H]3C2=O)cc1`, the Potency was 70.8 µM (active). In the case of `C=CCNC(=O)N[C@H]1C[C@@H](C(=O)N[C@H](Cc2c[nH]c3ccccc23)C(N)=O)N(C(=O)C=C(C)C)C1`, the Potency is reported as “inactive”. In the case of `CN1C(=O)CCC2(CNC(=O)c3ccoc3)CCCC=C12` (stereo not given), the Potency is reported as “inactive”. With `COCCc1noc(C2Cc3ccccc3N2C(=O)NCc2ccco2)n1` (stereo not given) the Potency was “inactive”. With `CCN1C(=O)CCN(C(=O)NCCCOC)CC12CCOCC2` the Potency was “inactive”. With `CS(=O)(=O)c1cnc(NCCN2CCOCC2)nc1C1CCCNC1` (stereo not given) the Potency was “inactive”. For `Cc1noc(C)c1[S+](=O)([O-])N1CC(Oc2ccc(F)c(F)c2)C1`, the Potency was “inactive”. For `OC[C@@H]1O[C@H](CNC2CCOCC2)[C@H](N2CCCC2)[C@@H]1O`, the Potency was “inactive”. In the case of `COc1cccc(S(=O)(=O)N2CCC3(CC2)CC2C(=O)NCCN2C3)c1` (stereo not given), the Potency is reported as “inactive”. In the case of `O=C(CCc1conc1-c1ccccc1)NCc1ccco1`, the Potency is reported as “inactive”. In the case of `CC(C)CNC(=O)N1CCCC(c2nc(C(C)C)no2)CCNC(=O)CC1` (stereo not given), the Potency is reported as “inactive”. With `COc1ccc(-c2ccccc2C(=O)N2CCC(NC(=O)Cc3ccc(F)cc3)CC2)nn1` the Potency was “inactive”. With `COc1ccc(Cn2c(C3CCN(C(=O)Cc4ccsc4)CC3)n[nH]c2=O)cc1` the Potency was “inactive”. In the case of `CCOc1cc(C)c(CN2C[C@@H](CN(C)C)C[C@H](CO)C2)cc1C(C)C`, the Potency is reported as 31.6 µM (active). With `O=C(CCCc1ccccc1)Nc1ccnn1C1CCN(C(=O)CCn2cncn2)CC1` the Potency was “inactive”. In the case of `O=C(NCCCc1ccccc1)C1CCc2nnc(-c3cccc(C(F)(F)F)c3)n21` (stereo not given), the Potency is reported as “inactive”. In the case of `O=C(Cc1ccsc1)NCC1CCCCC(=O)N1` (stereo not given), the Potency is reported as “inactive”. With `O=C([C@H]1C[C@@H](F)CN1S(=O)(=O)c1ccc(F)c(Cl)c1)N1CCOCC1` the Potency was “inactive”. In the case of `CC(=O)N1Cc2ccccc2CC2(CCN(Cc3cccnc3)CC2)C1`, the Potency is reported as “inactive”. For `CN(C)C[C@@H]1CN(S(C)(=O)=O)C[C@H]1NC(=O)c1cccc(F)c1`, the Potency was “inactive”. For `COc1ccc(CNC(=O)c2noc(-c3ccc(F)cc3)n2)cc1`, the Potency was “inactive”. In the case of `CN(Cc1nccn1C)C(=O)c1cc(CN2CCC(Cc3ccccc3)CC2)on1`, the Potency is reported as “inactive”. For `CC(C)Cc1cc(CNc2nc(C(C)(C)C)nc3c2cnn3C)no1`, the Potency was 44.7 µM (active). In the case of `CCN1CCN(C(=O)C2CCCCN2Cc2ccc(-c3cc(F)ccc3OC)cc2)CC1` (stereo not given), the Potency is reported as 35.5 µM (active). For `CN1CCCCCCN(C(=O)C2CCC2)[C@H]2CCC[C@H]2C1=O`, the Potency was “inactive”. In the case of `O=C(CCn1ccc(=O)[nH]c1=O)N1CCn2nc(Cc3ccccc3)cc2C1`, the Potency is reported as “inactive”. With `O=C1CCCCC(CNC(=O)c2cc(F)ccc2F)N1` (stereo not given) the Potency was “inactive”. With `O=C(Nc1cccc(Cl)c1)[C@@H]1C[C@H](c2ccc(F)cc2)N([S+](=O)([O-])C2CC2)C1` the Potency was 79.4 µM (active). With `CCCN(CC1CCOC1)C(=O)Nc1cc(F)ccc1F` (stereo not given) the Potency was “inactive”. In the case of `CN1CCCN(C(=O)c2ccoc2)c2ccccc21`, the Potency is reported as “inactive”. For `O=C(NC1CCCCC1)C1CCCN(c2nccc(Nc3ccccc3F)n2)C1` (stereo not given), the Potency was 14.1 µM (active). For `CC(C)CCN1CCC2(C1)C(=NC1CCCCC1)NC(=O)N2c1cc(F)cc(F)c1` (stereo not given), the Potency was 35.5 µM (active). With `Cc1ccc(-c2cc3c(=O)n(CCNC(=O)Cc4c[nH]c5ccccc45)ccn3n2)cc1C` the Potency was “inactive”.
Potency is the fitted concentration of half-maximal effect.
